Compounds with a hit are over-represented: about 1.6% of the library has one in this group of screens.
Glioma ERSR ind – inducers of ER stress response in human glioma cells. AID 602332. U87-MG GRP78 promoter luciferase reporter, 16 h. 420,000 tested, 0.02% active. Potency, µM, for inactives: top-dose activation, actives largely listed as activators; active means well fitted activation curve with a large enough effect; inconclusive means small, poorly fitted or top-dose-only effect; inactive means no such curve, though single readings can be large or run the other way; further: potency means the concentration at half of the fitted maximal effect; series mostly up to about 76 µM; % of control where 0% means no effect; nearly all actives have a fitted effect of over 35% in size
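ERSR induction read as luciferase luminescence (Bright-Glo, 10 min at room temperature) in stably transfected human U87-MG glioma cells exposed to compounds for 16 h, using GRP78 as sensor.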
gsp agonist – activates gsp, the McCune-Albright syndrome mutation. gsp mutant cells, cAMP HTRF, 30 min. 340,000 tested, 0.13% active. AID 624287. Potency, µM (doses to about 76.9 µM), inactives show at the highest dose activation (cAMP increase), usual class: activators; active means well fitted activation curve with a large enough effect; inconclusive means small, poorly fitted or top-dose-only effect, or another doubt; inactive means no such curve, though single readings can be large or run the other way; cell line not stated here;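 further: phosphodiesterase inhibitor Ro 20-1724 added with compounds to block cAMP breakdown; potency means the concentration at half of the fitted maximal effect; nearly all actives have a fitted effect of over 60% in size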
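Cells in DMEM/10% FBS with G418 were pretreated with compounds in DMSO plus […] (300 uM stock) for 30 min at 37C. cAMP was measured by HTRF (cAMP-d2 plus anti-cAMP antibody-K) after 30 min at room temperature.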
gsp antag – gsp mutant antagonism | gsp-mutant cells, cAMP HTRF, 30 min | Potency, µM (doses to about 76.9 µM), without a hit: top-dose activity change, negative = inhibition, most hits filed as inhibitors | 340,000 tested, 0.4% active | AID 624288; calls by dose curve; cell line not stated here;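 further: intracellular cAMP measured with PDE inhibitor Ro 20-1724 present during compound exposure; potency means the concentration at half of the fitted maximal effect; on the % scale 0 is the no-effect control and ±100 the full control effect; nearly all actives have a fitted effect of over 65% in size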
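HTRF cAMP read-out (cAMP-d2 plus anti-cAMP antibody-K in lysis buffer, 30 min RT). Before lysis, cells are exposed to compounds with […] for 30 min at 37C in DPBS containing Ca/Mg, BSA and Tween 20.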
Akt phos inh – Akt phosphorylation inhibition; Neuro2A IGF-stimulated pAkt S473 HTRF, 20 min; stronger effect = lower value; activity change, % for hits at 50 µM; 360,000 tested, 0.32% active; AID 651550; in the data active means activity change below about -80%; inconclusive means mostly about -51% to -80%; further: on the % scale 0 is the no-effect control and ±100 the full control effect
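Neuro2A cells (4,500/well, DMEM with 0.5% FBS) were treated with compound at a single 50 µM final concentration, stimulated with 6 nM IGF for 20 min at 37 °C, and lysed. Phospho-Akt Ser473 was read by HTRF as 665/615 ratio ×10^4.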
KCNH2 3.1 block – KCNH2 3.1 (human) potassium channel inhibition; 340,000 tested, 0.95% active; activity change, % (tested at about 1.8 µM); U2OS KCNH2 3.1, thallium flux FluxOr; stronger effect = lower value;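 active means maximum activity change below -70%; inconclusive means maximum activity change from -70% to -50%; inactive means maximum activity change above -50%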;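 further: thallium influx rate constant from kinetic fluorescence after stimulation buffer; on the % scale 0 is the no-effect control and ±100 the full control effect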
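We transduce U2OS cells with the mutant 3.1 virus, culture them overnight, load FluxOr with Red40 quencher for 45 min, then add stimulation buffer and read kinetically for 2 min to derive a normalized rate constant.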
hERG WT inh – inhibitors of human wildtype KCNH2 potassium channel. U2OS, BacMam KCNH2, thallium flux FluxOr; stronger effect = lower value. activity change, % at 1.84 µM. 340,000 tested, 0.37% active. Q12809;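 active means maximum activity change below -70%; inconclusive means maximum activity change between -70% and -50%; inactive means maximum activity change above -50%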; further: on the % scale 0 is the no-effect control and ±100 the full control effect
Target sequence (Q12809 whole entry, looked up): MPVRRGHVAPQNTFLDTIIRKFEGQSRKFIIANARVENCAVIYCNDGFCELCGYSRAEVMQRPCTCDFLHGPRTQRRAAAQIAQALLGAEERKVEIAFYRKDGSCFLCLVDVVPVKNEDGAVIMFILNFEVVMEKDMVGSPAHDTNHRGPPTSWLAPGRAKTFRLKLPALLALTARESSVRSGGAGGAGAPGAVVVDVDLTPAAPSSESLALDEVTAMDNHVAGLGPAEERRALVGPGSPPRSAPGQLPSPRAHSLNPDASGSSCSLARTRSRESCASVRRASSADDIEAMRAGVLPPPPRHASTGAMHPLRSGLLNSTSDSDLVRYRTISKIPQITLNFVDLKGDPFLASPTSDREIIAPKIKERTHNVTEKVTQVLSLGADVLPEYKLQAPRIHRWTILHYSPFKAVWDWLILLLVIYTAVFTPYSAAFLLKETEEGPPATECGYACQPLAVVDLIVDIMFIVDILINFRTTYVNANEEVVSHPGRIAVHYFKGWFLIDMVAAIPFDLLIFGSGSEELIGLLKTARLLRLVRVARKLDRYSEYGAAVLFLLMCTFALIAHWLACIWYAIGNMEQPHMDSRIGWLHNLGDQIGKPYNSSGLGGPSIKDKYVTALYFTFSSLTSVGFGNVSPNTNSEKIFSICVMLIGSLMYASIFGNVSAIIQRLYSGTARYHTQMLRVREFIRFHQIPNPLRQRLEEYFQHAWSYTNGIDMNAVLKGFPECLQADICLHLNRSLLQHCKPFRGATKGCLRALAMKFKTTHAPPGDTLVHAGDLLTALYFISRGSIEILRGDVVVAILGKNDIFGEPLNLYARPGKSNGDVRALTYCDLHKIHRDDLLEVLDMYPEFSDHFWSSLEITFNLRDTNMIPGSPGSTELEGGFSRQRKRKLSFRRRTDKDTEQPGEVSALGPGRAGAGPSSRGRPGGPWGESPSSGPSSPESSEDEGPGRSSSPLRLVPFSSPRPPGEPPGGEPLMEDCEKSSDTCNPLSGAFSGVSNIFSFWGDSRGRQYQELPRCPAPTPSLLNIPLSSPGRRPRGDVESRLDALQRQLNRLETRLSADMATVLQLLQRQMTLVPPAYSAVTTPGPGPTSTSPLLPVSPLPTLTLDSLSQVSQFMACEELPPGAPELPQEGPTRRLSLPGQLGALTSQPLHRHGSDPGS
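U2OS cells transduced with wild-type KCNH2 virus are loaded with FluxOr dye for 45 min, and thallium flux is measured in kinetic reads before and after stimulation buffer. Rate constants are normalized to DMSO controls.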
Starred values were filed as active, the others as inactive; i = inactive; ? = inconclusive; · = no result given; [ ] = dose if it differs, or a comment.

SMILES | Glioma ERSR ind | gsp agonist | gsp antag | Akt phos inh | KCNH2 3.1 block | hERG WT inh
COc1ccc(CCNC(=O)CSc2ccc(-c3ccccc3)nn2)cc1OC | -1.8% | 7.7% | -0.4% | i | 0.8 | -5.3
COCCNC(=O)COc1ncnc2scc(-c3ccc(F)cc3)c12 | 1.6% | 5.0% | 1.7% | i | -112.0* | -15.9
CCn1c(COc2cccc(C)c2)nnc1SCC(=O)Nc1cccc(C(=O)OC)c1 | -1.0% | -2.3% | 28.2µM* | i | -16.7 | 1.0
O=C(O)C1CSC2(c3ccc(Br)cc3)CCC(=O)N12 (stereo not given) | -1.0% | -21.4%[15.4 µM] | · | i | -28.4 | -5.6
Cc1cnc(-n2ncc(C(=O)NCC(C)(C)N3CCOCC3)c2C(C)C)nc1-c1ccc(F)cc1 | -2.9% | · | · | · | · | ·
O=C(c1ccc([N+](=O)[O-])o1)N1CCN(c2nc3c(Cl)cccc3s2)CC1 | -2.6% | 4.1%[15.4 µM] | -16.4% | i | -20.2 | 3.6
COCCN(C)C(=O)c1cnn(-c2nccc(-c3cc(OC)ccc3OC)n2)c1C | 0.3% | · | · | · | · | ·
Cc1cccc(N2CCN(C(=O)C3CCN(S(=O)(=O)c4cccc5nsnc45)CC3)CC2C)c1 (stereo not given) | -11.3% | 16.7% | 35.5µM* | i | -4.8 | 2.5
O=C(Nc1cccc(S(=O)(=O)N2CCCCC2)c1)C1CCC1 | -2.7% | -3.4% | -6.4% | i | -91.7* | 88.2
Cc1cc(C)c(C(=O)CC2(O)C(=O)Nc3ccccc32)cc1C (stereo not given) | -3.4% | 3.6% | 4.8% | -115.7%* | 4.0 | -7.4
O=C1NC2(CCCCCC2)C(=O)N1Cc1ccc(F)cc1Cl | -6.9% | 17.3%[15.4 µM] | 7.8% | i | -126.8* | -2.9
O=C1CC(=Nc2ccccc2)NN1c1ccccc1 | -2.1% | -25.8% | 50.1µM* | i | 3.1 | 15.3
Cc1ccc(C(=O)Nc2cccc(-c3nc(CNC(=O)C4(C)CC4)c(C)o3)c2)s1 | -3.3% | · | · | · | · | ·
COc1ccc(NC(=O)CN2C(=O)NC(c3ccccc3)(c3ccccc3)C2=O)cc1 | 0.0% | 0.0%[15.4 µM] | -28.6% | i | -36.3 | 6.6
Cc1ncc2c(c1CNS(=O)(=O)N(C)C)CCN(C(=O)/C=C/c1ccccc1Cl)C2 | -1.9% | · | · | · | · | ·
Cc1ccc(Sc2cc(C(=O)NCCCN(C)C)c3ccccc3n2)cc1 | -8.4% | 5.8%[15.4 µM] | 16.8% | i | -42.0 | 17.8
CN1CCN(C(=O)c2cnn(-c3ccccc3)c2NC(=O)c2ccc(Br)cc2)CC1 | -2.7% | 5.1% | 12.6% | i | -75.8* | -79.5*
OCC1(O)OC[C@@H](O)[C@H](O)[C@@H]1O (stereo not given in full) | -4.3% | · | · | · | · | ·
CC1=CC(O)=NS(=O)(=O)O1 | -4.8% | · | · | · | · | ·
O=C(c1ccc2nccnc2c1)N1CCN(Cc2ccc3c(c2)OCO3)CC1 | -4.0% | 20.1% | 7.4% | i | -87.3* | -3.2
CC1C(=O)N(Cc2ccc([N+](=O)[O-])cc2)c2ccccc2N1C(=O)c1c(F)cccc1F (stereo not given) | -0.5% | -14.5%[15.4 µM] | -17.2% | i | -1.5 | -79.4*
Cc1nc2c(C(=O)NCCc3ccccc3)c[nH]n2c(=O)c1Cc1ccccc1F | -1.3% | · | · | · | · | ·
O=C1C(=O)N(CCCn2ccnc2)C(c2cccc(Br)c2)/C1=C(\O)c1ccc2c(c1)OCCO2 (stereo not given) | -1.1% | 11.2µM* | -5.1% | i | -16.2 | -0.6
O=C(C1=C[C@H](c2ccc(C(F)(F)F)cc2)C[C@H](OCCCCO)O1)N1CCN(Cc2ccccc2)CC1 | -4.2% | 6.5% | -6.8% | i | -30.3 | 1.0
COc1cccc(Oc2cncnc2-c2ccc(OC)cc2O)c1 | -5.7% | 14.2% | 28.2µM* | i | 5.7 | 16.8
SMILES | Glioma ERSR ind | gsp agonist | gsp antag | Akt phos inh | KCNH2 3.1 block | hERG WT inh
O=C(NCCCCCCNC(=O)c1ccccc1O)c1ccccc1O | -0.3% | -3.0%[15.4 µM] | 44.7µM* | i | 4.7 | -6.8
CCOc1ccc(OCC(O)CN2CCc3ccccc3C2)cc1 (stereo not given) | -4.4% | -12.7% | 2.5% | i | ? | 31.5
O=[N+]([O-])c1cc(C(F)(F)F)ccc1-n1nnc2ccccc21 | -1.9% | -7.2% | -3.9% | i | 0.7 | -19.8
COc1cc(/C=C(\C#N)c2nc3ccc(C)cc3[nH]2)cc([N+](=O)[O-])c1O | ? | -35.1% | 25.1µM* | i | -6.7 | -0.4
CCCCN(CCCC)CC(O)c1cc(Cl)cc2c1-c1ccc(Cl)cc1C2=Cc1ccc(Cl)cc1 (stereo not given) | -4.7% | · | · | · | · | ·
Cn1c(=O)c2ncn(CC(=O)Nc3ccc4c5c(cccc35)CC4)c2n(C)c1=O | 1.9% | 31.6µM* | -2.5% | i | 13.9 | 0.4
CCC1CN(CC(=O)NC(c2ccccn2)C(F)(F)F)Cc2cc(OC)ccc2O1 (stereo not given) | 0.0% | · | · | · | · | ·
O=[N+]([O-])c1cccc(S(=O)(=O)Nc2nc3ccccc3nc2Nc2cccc(S(=O)(=O)N3CCCCC3)c2)c1 | -5.1% | -15.6% | 17.8µM* | i | 2.4 | -11.3
COc1ccc(C)cc1-n1cnc2cc(C(=O)NC3CCCC3)ccc21 | -3.0% | · | · | · | · | ·
CCc1ccc(CN(C)C(=O)CC2C(=O)NCCN2Cc2ccoc2)cc1 (stereo not given) | -3.9% | -0.2% | 4.8% | i | -84.7* | 9.3
N#C/C(=C\c1cn(Cc2ccc(C#N)cc2)c2ccccc12)C(=O)NCc1cccs1 | -5.5% | -24.2% | 19.1% | i | -85.8* | -26.3
CCCCN(C)C1=CC2=CC(=C(C#N)C#N)CCC2CC1 (stereo not given) | -6.3% | -0.2%[15.4 µM] | ? | i | -102.2* | -87.2*
O=C(C1CC12CCN(Cc1cccc3cccnc13)CC2)N1CCN(Cc2cccs2)CC1 (stereo not given) | -2.8% | · | · | · | · | ·
O=[N+]([O-])c1ccc(CN2CCC(Cc3ccccc3)CC2)cc1 | 4.4% | -57.0% | 2.9% | i | ? | 3.2
COc1ccc(CC(=O)NCCN2CCCC2)cc1 | 9.0% | 15.3% | -8.8% | -121.4%* | -0.2 | 4.0
CCC(C)[C@H]1CNCCN1CCc1cccc2ccccc12 (stereo not given in full) | -2.1% | · | 13.1% | i | -4.5 | -2.2
COCC(=O)Nc1cc(C(=O)N2CCCOc3c(cccc3OC)C2)c2c(c1)nc(C1CCC1)n2C | 0.4% | · | · | · | · | ·
COCCn1c(=O)[nH]c2cc(C(=O)NCCN3CCN(c4cccc(Cl)c4)CC3)ccc2c1=O | -6.4% | -49.8% | -24.9% | -118.1%* | 4.6 | -2.1
COc1ccccc1-c1noc(CCC(=O)Nc2cccc(C(F)(F)F)c2)n1 | -4.8% | -16.9% | ? | -104.8%* | -9.9 | -5.9
N#C/C(=C\c1cn(CCOc2ccccc2)c2ccccc12)C(=O)NCc1ccco1 | -3.8% | 1.0% | -1.6% | i | -7.8 | 4.6
CC(C)C[C@H]1CN=C(Nc2ccccc2)N1CC1CCC(C)CC1 (stereo not given in full) | -4.7% | · | 9.1% | i | -82.7* | 11.7
CCCCCCCCCCCCCCCCCCOP(=O)([O-])OC1CC[N+](C)(C)CC1 | -3.9% | · | · | · | · | ·
CCCn1c(=O)c2c(nc3n2CCCN3CCc2ccc(OC)c(OC)c2)n(C)c1=O | -4.6% | 5.3% | ? | i | -1.3 | -9.0

High-throughput results (PubChem BioAssay)
